Compound activity from PubChem.
Only some compounds are listed: those with a hit (about 5.4% of all), similar ones and a draw of the others.
CSC inhib: cancer stem cell inhibition; AID 2717; actives 1.1% (n = 300,000); cancer stem cell-like cells viability, luminescence; inhibition, % at 7.5 µM; in the data active = inhibition above about 75%; inconclusive = no clear call, values can overlap the other calls; tested in HMLE shEcad cells
PP1 counter: PP1-alpha (human) inhibition in PP5 counter-screen | purified PP1alpha, OMFP fluorescence | inhibition, % at 6.7 µM | actives 0.9% (n = 320,000) | AID 2235;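 active = inhibition above the mean inhibition of all tested compounds plus 3 SD, computed separately for each screening campaign, cut at about 15% in these data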
Target sequence (P62136 whole entry, looked up): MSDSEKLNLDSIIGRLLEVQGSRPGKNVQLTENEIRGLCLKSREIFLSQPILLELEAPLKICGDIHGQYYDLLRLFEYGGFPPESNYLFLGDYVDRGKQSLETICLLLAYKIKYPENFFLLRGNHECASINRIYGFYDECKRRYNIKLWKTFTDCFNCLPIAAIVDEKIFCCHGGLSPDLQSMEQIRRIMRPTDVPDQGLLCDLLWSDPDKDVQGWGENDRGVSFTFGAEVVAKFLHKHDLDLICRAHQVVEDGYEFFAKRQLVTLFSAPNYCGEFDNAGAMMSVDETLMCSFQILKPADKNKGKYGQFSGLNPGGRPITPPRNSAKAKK
PP5 inh: inhibitors of human protein phosphatase 5 (PP5); P53041; purified PP5c, OMFP substrate fluorescence; inhibition, % at 6.7 µM; actives 0.18% (n = 320,000);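 active = inhibition above the campaign's mean inhibition across all tested compounds plus 3 SD, cut at about 9.5% in these data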;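 also: 0% = DMSO only and 100% = 100 µM cantharidin control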
ALR inh: human ALR oxidase inhibition via reduced H2O2; inhibition, % (test concentration not listed); actives 3.8% (n = 290,000); AID 485317; purified ALR, DTT oxidation, H2O2 HRP-luminol luminescence;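 active = mean replicate inhibition above about 79%, with every replicate also reaching it, limit read from the data; inconclusive = only one of the two criteria met; inactive = mean below limit and not every replicate reaching it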
Target sequence (P55789 whole entry, looked up): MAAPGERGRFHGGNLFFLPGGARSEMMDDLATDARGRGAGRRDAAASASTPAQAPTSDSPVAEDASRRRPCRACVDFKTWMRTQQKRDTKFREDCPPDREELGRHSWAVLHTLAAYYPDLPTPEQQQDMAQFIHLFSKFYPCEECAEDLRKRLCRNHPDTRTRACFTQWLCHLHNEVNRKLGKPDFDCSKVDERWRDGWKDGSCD
Calb FLC: affects C. albicans growth with fluconazole; growth inhibition, % (no concentration beside the values); C. albicans CaCi-2 (fluconazole-resistant clinical isolate) + fluconazole, Alamar Blue growth, 48 h; actives 0.57% (n = 300,000);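 active = growth inhibition above about 58% in most replicates, limit read from the data, passing the limit was not always enough; inconclusive = exactly half the replicates above a set limit; inactive = most replicates below a set limit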;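 also: all wells also contain fluconazole at 8 µg/ml as a sub-toxic cotreatment; 0% = median of DMSO wells and 100% = median of geldanamycin control wells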
* hit, by the source's call.

How did Cc1ccccc1-n1ccnc1SCC(=O)O do in these assays?
CSC inhib: 0.0; PP1 counter: -5.8; PP5 inh: -0.3; ALR inh: -3.6; Calb FLC: 6.3

Results for CCOc1ccccc1NC(=O)/C(C#N)=C/c1c(C)nn(-c2ccccc2)c1Cl ?
CSC inhib: 38.3; PP1 counter: -4.6; PP5 inh: -0.2; ALR inh: 7.5; Calb FLC: -0.9

Results for S=c1[nH]nc(-c2ccccc2)n1/N=C/C=C/c1ccco1 ?
CSC inhib: -6.0; PP1 counter: 4.7; PP5 inh: 4.4; ALR inh: 96.8*; Calb FLC: 18.5

What do the screens show for `Nc1cc(=O)[nH]c(SCC(=O)Nc2ccccc2Sc2ccc(Cl)cc2)n1`?
CSC inhib: -7.0; PP1 counter: 1.0; PP5 inh: 0.2; ALR inh: -4.2; Calb FLC: 21.2

Results for Cc1ccccc1CNC(=O)C1CCC(=O)N(Cc2cccc(F)c2)C1 (centres undefined) ?
CSC inhib: 2.2; PP1 counter: 3.1; PP5 inh: 3.8; ALR inh: -1.5; Calb FLC: 5.3

How did c1ccc(COc2ccc(OCCN3CCCC3)cc2)cc1 do in these assays?
CSC inhib: 13.8; PP1 counter: 5.3; PP5 inh: 2.5; Calb FLC: 0.1

How did CCOC(=O)c1ccc(-c2ccc(C3Nc4ccccc4C(=O)N3O)o2)cc1 (centres undefined) do in these assays?
CSC inhib: -3.9; PP1 counter: 8.5; PP5 inh: 0.9; Calb FLC: 90.7*

What do the screens show for `CCn1c(/C=C/c2ccc(O)cc2)nc2ccccc2c1=O`?
CSC inhib: 9.6; PP1 counter: 1.4; PP5 inh: -0.1; ALR inh: 97.6*; Calb FLC: 32.8

What do the screens show for `CC(NC(=O)c1ccc2ccccc2n1)c1ccccc1` (centres undefined)?
CSC inhib: 0.3; PP1 counter: -1.5; PP5 inh: 1.9; ALR inh: 7.2; Calb FLC: -18.9

How did COc1ccc(NC(=O)O/N=C/c2ccccc2)cc1 do in these assays?
CSC inhib: 1.1; PP1 counter: -2.2; PP5 inh: 1.1; ALR inh: -35.2; Calb FLC: 11.3

How did Cc1sc2nc(CN3CCCCC3)nc(Cl)c2c1C do in these assays?
CSC inhib: -7.8; PP1 counter: -1.9; PP5 inh: 2.1; ALR inh: 98.0*; Calb FLC: 21.3

What do the screens show for `COc1ccc(C(=O)/C=C/c2ccc3c(c2)OCCO3)cc1`?
CSC inhib: 23.6; PP1 counter: -1.9; PP5 inh: 1.6; ALR inh: 95.2*; Calb FLC: inconclusive

How did COc1cc(CNc2ccc(N3CCCC3)cc2)cc(Cl)c1OC do in these assays?
CSC inhib: 50.8; PP1 counter: 11.1; PP5 inh: 5.8; ALR inh: 19.0; Calb FLC: 87.4*

What do the screens show for `O=C(c1cc(-c2cccnc2)nc2ccccc12)N1CCCc2ccccc21`?
CSC inhib: 2.2; PP1 counter: -1.9; PP5 inh: 3.3; ALR inh: 94.7*; Calb FLC: 1.0

How did CN1CCC(=NNC(=O)C(=O)Nc2cccc(Br)c2)CC1 do in these assays?
CSC inhib: 0.5; PP1 counter: 2.2; PP5 inh: 3.7; Calb FLC: -12.2

Results for CNC(CC(=O)c1ccc([N+](=O)[O-])cc1)C(Cl)(Cl)Cl (centres undefined) ?
CSC inhib: 75.9*; PP1 counter: 0.3; PP5 inh: 2.9

Results for CS(=O)(=O)c1nc(-c2ccc(Br)cc2)cc(-c2ccccc2)c1C#N ?
CSC inhib: 86.0*; PP1 counter: 3.6; PP5 inh: 2.7; ALR inh: 5.3; Calb FLC: 0.9

What do the screens show for `CCN(CC(=O)Nc1c(F)cccc1F)C(=O)CCc1nc2cc(S(=O)(=O)N(C)C)ccc2n1CC`?
CSC inhib: -1.9; PP1 counter: -4.3; PP5 inh: 0.5; ALR inh: 33.0; Calb FLC: 2.6

Results for S=c1[nH]nc(Cc2noc3ccccc23)n1-c1ccccc1 ?
CSC inhib: 8.4; PP1 counter: -2.3; PP5 inh: -0.4; ALR inh: 86.4*; Calb FLC: 2.3

How did c1ccc2sc(N3CCOCC3)nc2c1 do in these assays?
CSC inhib: -3.1; PP1 counter: -4.5; PP5 inh: 1.5; ALR inh: -1.7; Calb FLC: 10.3

Results for S=c1[nH]nc(C2CCCCC2)n1/N=C/c1ccccc1Cl ?
PP1 counter: 4.8; PP5 inh: 1.2; Calb FLC: 37.2

What do the screens show for `CCn1c(SCC(=O)Nc2cccc(C)n2)nnc1-c1ccco1`?
CSC inhib: -3.3; PP1 counter: -4.0; PP5 inh: -0.8; ALR inh: -4.3; Calb FLC: -7.3

Results for O=C(Nc1ccc2oc(=O)ccc2c1)c1ccccc1[N+](=O)[O-] ?
CSC inhib: -19.4; PP1 counter: 5.1; PP5 inh: -2.4; ALR inh: -13.2; Calb FLC: -5.9

What do the screens show for `O=C(CC12CC3CC(CC(C3)C1)C2)NC(=S)NCc1ccco1`?
CSC inhib: 45.0; PP1 counter: 5.7; PP5 inh: -1.8; ALR inh: 7.4; Calb FLC: -22.5

Results for COc1ccc(CN2CCC(=O)N([C@H](CO)Cc3ccccc3)CC2)cc1 ?
CSC inhib: 2.0; PP1 counter: -4.7; PP5 inh: -0.7; ALR inh: 1.5; Calb FLC: -5.1

What do the screens show for `O=C(CCSCCC(=O)NCc1ccc(F)cc1)NCc1ccc(F)cc1`?
CSC inhib: -3.9; PP1 counter: -0.1; PP5 inh: 1.8; ALR inh: -2.2; Calb FLC: -9.5

Results for COC(=O)[C@@H]1CC[C@H](C)[C@@H](c2ccc(C)cc2)N1C(=O)c1ccc(/C=N/O[C@@H](C)CN2CCCCc3nc(C)c(C)cc32)cc1 ?
CSC inhib: 89.8*; PP1 counter: 2.1; PP5 inh: 4.9; Calb FLC: 3.7

How did CCc1cc2cc(C)cc(C)c2nc1SCC(=O)N1CCN(C(=O)c2ccco2)CC1 do in these assays?
CSC inhib: 116.3*; PP1 counter: 5.2; PP5 inh: 0.2; ALR inh: -3.8

What do the screens show for `Cn1c(=O)c2c(nc(-n3ccnc3)n2Cc2ccc(Cl)cc2Cl)n(C)c1=O`?
CSC inhib: 5.7; PP1 counter: -2.2; PP5 inh: 5.7; ALR inh: -8.1; Calb FLC: 0.0

Results for Cc1oc(-c2ccccc2F)nc1CS(=O)CC(=O)NCc1ccc2c(c1)OCO2 (centres undefined) ?
CSC inhib: 3.4; PP1 counter: -0.7; PP5 inh: 1.5; ALR inh: 99.0*; Calb FLC: 5.2

What do the screens show for `COCCN(C(=O)CSc1nnc(-c2cccc(C)c2)n1C)c1c(N)n(Cc2ccccc2)c(=O)[nH]c1=O`?
CSC inhib: -7.9; PP1 counter: -6.7; PP5 inh: -2.0; ALR inh: 2.7; Calb FLC: 112.7*

How did C=C(C)COc1ccc(-c2nc(N)ncc2-c2ccc(Br)cc2)c(O)c1 do in these assays?
CSC inhib: 106.6*; PP1 counter: -3.7; PP5 inh: 2.4; ALR inh: -6.0; Calb FLC: 0.4

How did CCc1nc(NC2CCCCC2)c(C#N)c2c1COC(C)(C)C2 do in these assays?
CSC inhib: 3.2; PP1 counter: 1.2; PP5 inh: 0.4; Calb FLC: -9.6

How did Cc1cc2cc(CNC(=O)c3ccc(S(=O)(=O)N4CCCC4)cc3)ccc2n1C do in these assays?
CSC inhib: -10.4; PP1 counter: 1.3; PP5 inh: 5.0; ALR inh: -25.3; Calb FLC: -1.2
